The results in this text go back to PubChem BioAssay.

The nature of assay [1]: blockers of polyQ-driven CASP3 activation – cell-based (AID 1583). Particulars: polyglutamine-induced caspase-3 activation, cell assay; stronger effect = higher value;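 tested at 10 µM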.
The nature of assay [2]: yeast 75Q aggregation reduction – 75Q-TubU reporter (AID 1593). Particulars: Yeast 75Q polyglutamine aggregation reporter.
A short description of assay [3]: restoration of touch response, mutant HTT neurons – whole organism, C. elegans mechanosensory neurons, N-terminal huntingtin (AID 1599). Particulars: C. elegans polyQ-huntingtin mechanosensory neurons, stronger effect = higher value.
A short description of assay [4]: blockers of cytochrome c efflux from mitochondria – biochemical, purified mitochondria (AID 1603).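 Also: mouse liver mitochondria challenged with calcium chloride; signal normalized to the plate average as 100%.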 Conditions: stronger effect = lower value.
Assay [5] in a line: polyglutamine aggregate formation blockers (AID 1604). Particulars: polyglutamine-induced protein aggregation inhibition assay; stronger effect = higher value; tested at 2.5 µM.
Assay [6] can be described thus: glutamate transport activators, MN-1 cells, MN-1 cell line (AID 1612).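 Also: tested at 1 µM final; 0% = mean of DMSO vehicle wells on each plate; positive means more glutamate uptake than control and negative means less.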 Conditions: MN-1 motor neuron cells, stronger effect = higher value.
A short description of assay [7]: GFP-Q80 aggregate reduction, neuronal-like cells, cell-based, NGF-treated PC12, GFPQ80 (AID 1614).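 Also: lower means fewer inclusions and 0 means no inclusions at all.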 Particulars: PC12 NGF-treated GFP-polyQ80 inclusion reduction.
Assay [8] in a line: 75Q-TubH aggregate inhibition, S. cerevisiae, yeast (AID 1616). Conditions: S. cerevisiae 75Q-TubH polyglutamine aggregation suppression; stronger effect = higher value.
The nature of assay [9]: rescue of PC12 cells from polyQ htt toxicity – LDH release (AID 1610). Conditions: PC12 mutant huntingtin toxicity, final LDH at 4 uM, stronger effect = lower value. In general terms: LDH in the medium is a marker of cell lysis.
Assay [10] is described as follows: glutamate excitotoxicity neuroprotectants – cell-based, TUNEL DNA degradation staining, MNGlu (AID 1594). Particulars: motor neurons, glutamate-induced death, at 1 µM, stronger effect = higher value.
Assay [11] is described as follows: galactose survival enhancers in mitochondrial complex I cybrids – cell-based, galactose medium, ATP luminescence, primary screen (AID 1645843;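 active = z-score of at least 1.8 in each of two replicates, scored against plate mean and spread of sample wells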;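 also: positive z means more ATP and so rescue of galactose-driven cybrid death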). Particulars: complex I mutant cybrid cells, 72 h, stronger effect = higher value.

What is called inhibition is the relative decrease from the control value, in per cent.

Inconclusive results are not listed. For some of these results: Measured potencies and affinities stand elsewhere. Active and inactive are the calls of the source. Unless noted, no rule for the calls is given here.

With `CNC1(c2ccccc2Cl)CCCCC1=O` (stereo not drawn), the inhibition in [1] came out at 12.3%. Moreover, the score in [2] turned out to be 1.43. The molecule also displayed a rescue above control in assay [3] of -2.24. The cytochrome c release ratio in assay [4] was 1.27. For the same molecule, the inhibition of aggregation in [5] amounted to 3.17%. The glutamate uptake change in assay [6] is -3.45%. Also, the inclusion score in assay [7] worked out at 2. The molecule further gave an aggregation suppression score in [8] of 1.36.
As for `CCCCCc1cc(O)c2c(c1)OC(C)(C)c1ccc(C)cc1-2`, in [1], the inhibition came out at 29.1%. Further, the score in assay [2] was -1.59. This molecule also registered a rescue above control in assay [3] of 9.18. In assay [4], the cytochrome c release ratio worked out at 1.94. Further, the inhibition of aggregation in [5] is -2.04%. In assay [9], this molecule came in with a normalised LDH release of 0.953. Also, the glutamate uptake change in assay [6] is -26.4%. The molecule further gave an aggregation suppression score in [8] of -0.155.
Turning to `O=C1CN=C(c2ccccc2)c2cc(Cl)ccc2N1`, the inhibition in [1] stood at 6.42%. In addition, in assay [2], the score is 1.16. The protection in assay [10] was 38% (active). In assay [3], this molecule had a rescue above control of 2.8. The cytochrome c release ratio in assay [4] turned out to be 0.98. Besides, the inhibition of aggregation in assay [5] amounted to 2.04%. Further, the glutamate uptake change in assay [6] is -20.9%. Besides, in [7], the inclusion score amounted to 2. The molecule further gave an aggregation suppression score in [8] of 1.12.
As to `CN1C2CCC1C(C(=O)O)C(OC(=O)c1ccccc1)C2` (stereo not drawn), the inhibition in assay [1] was -11.5%. The score in assay [2] was determined as 0.85. Further, the rescue above control in assay [3] is -9.16. The cytochrome c release ratio in [4] is 1.03. The inhibition of aggregation in assay [5] turned out to be 41.5%. In [6], the glutamate uptake change is -21%. This molecule also came in with an inclusion score in assay [7] of 2. This molecule yielded an aggregation suppression score in assay [8] of 1.17.
`COc1ccc(CN2CCN(C)C(CCO)C2)c(OC)c1OC` (stereo not drawn): the z-score in [11] was -0.21 (inactive).
For `CCC1(CCC(C)C)C(=O)NC(=O)NC1=O`, in assay [1], the inhibition was determined as 6.77%. Further, the score in assay [2] amounted to 1.7. Further, in assay [3], the rescue above control is 0.92. Further, the cytochrome c release ratio in assay [4] was 0.96. Also, the inhibition of aggregation in assay [5] was found to be 40.1%. The glutamate uptake change in [6] was -7.2%. In assay [7], this molecule registered an inclusion score of 2. Also, in assay [8], the aggregation suppression score stood at 1.35.
In the case of `CNC(C)Cc1ccccc1` (stereo not drawn), the inhibition in assay [1] came out at 4.94%. This molecule also showed a score in assay [2] of 1.26. Moreover, in [3], the rescue above control turned out to be 3.06. Further, in assay [4], the cytochrome c release ratio was determined as 0.97. The inhibition of aggregation in assay [5] was -0.68%. For the same molecule, the glutamate uptake change in assay [6] turned out to be 6.37%. In assay [7], the inclusion score was 2. Besides, in assay [8], the aggregation suppression score came out at 1.49.
With `CCCCCc1cc(O)c2c(c1)OC(C)(C)C1CCC(C)=CC21` (stereo not drawn), the inhibition in assay [1] is 5.35%. The molecule also had a score in assay [2] of -0.54. In assay [3], this molecule showed a rescue above control of -0.11. In assay [4], the cytochrome c release ratio was 2.94. Also, the inhibition of aggregation in [5] was determined as 34.7%. Further, in assay [9], the normalised LDH release amounted to 0.893. For the same molecule, the glutamate uptake change in assay [6] was -3.83%. The molecule also had an aggregation suppression score in assay [8] of 0.291.
